For 40 sequences, PBM binding z-score results are on record in the supplement of paper PMC6555819.

The first experiment concerns LXRb:RXRa (NR concentration 270 nM, RXRa partner concentration 90 nM). As to the kind of experiment: PBM binding z-score (relative to random genomic background probes); higher = stronger binding; sequences stand for … in GC…GCGATTGACAGCGTAGAATGAAGG
The essentials: (§1)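 Random background probes are the reference for binding z-scores. These scores derive from regression-normalized fluorescence on custom Agilent 4×180K protein-binding microarrays incubated 1 h with ligand-free nuclear receptor dimers. Binding was detected with antibodies against each partner (one per run).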
Consider TCTAGCAGGCCAGAGGGTCACACAAGAGGTACGG, for which the PBM binding z-score amounted to 1.83.

Turning to AGTCAAAGTTCACTTGGTAACGTAAGATTCAGCT, the PBM binding z-score turned out to be 3.4.

In the case of CCGACTGGGGCAGAAAGGTTACCATGCCATCCGG, the PBM binding z-score is 0.479.

The sequence GCTCGGAGGACACGGTCAGAGCTTTGTCCGTAGA yielded a PBM binding z-score of -0.918.

Take CCTATTAGTTGACCATAAGGTCAACCGAAGCTCG: the PBM binding z-score was found to be 3.83.

AGTCAAAGCTCATCTAGGTAACGTAAGATATGCT came in with a PBM binding z-score of -0.318.

In the case of TCTAGTTGGTCACGAAGGTCACACACGACGGGTA, the PBM binding z-score was 3.17.

For the sequence TCAGATAGGTAATACAGGTGAAAGTCGGCATCTA, the PBM binding z-score worked out at 0.889.

Regarding CAGCCTAGGTCGGGGCCAGTATAGGAGGAACGTT, the PBM binding z-score was -0.47.

In the case of CGAACTAGATCAAGGACAGTGAATCTCCGCACGC, the PBM binding z-score was -0.756.

CGTCCAAGGTCAAGGTCAGCGAAAGAGACTCGAA registered a PBM binding z-score of 4.65.

CAGCCTAGGTCAAGGCCAGTATAGGAGGAACGTT had a PBM binding z-score of 1.7.

In turn, ATACCAAGGTGATCGTGAGGTGGTTGATACTAAC displayed a PBM binding z-score of -0.0432.

In turn, CAAACTAGGTCGCAGAGGTCAAAGTCCGTGCGTA had a PBM binding z-score of 5.36.

As for ATCTCTAAGTAAGACTCAGTTCAGTGAAGAACGC, the PBM binding z-score was determined as 0.112.

The sequence CGTCAAAGTTCAACTAAGGTAACGGAAAGCACGC had a PBM binding z-score of 4.2.

TCTTGTAGATTAAAGGTTAAGAAAGCCGAAGCCT came in with a PBM binding z-score of 1.82.

With TCGTATAGGTAAAGGTGAAAGTCGAACGATATGA, the PBM binding z-score amounted to 1.11.

The sequence CCTGCTAGGTCAATGGTCAACTAAAGCAGCTCGC yielded a PBM binding z-score of 1.83.

The sequence TCTCGGACGACACGAAGGTCAGAGCTTTCCAGAG showed a PBM binding z-score of 1.17.

Regarding AAAGACAGGTGATGAAGGTAACTCAGGCTATCAT, the PBM binding z-score amounted to 0.0714.

On to TCTTGTAGTTCAGCAGGTTAAGAAAGCTGGCCAA, for which the PBM binding z-score was determined as 0.805.

Take TAGAGTAGGTTAGTCGGGGCATTCAGCCAACATA: the PBM binding z-score worked out at 0.87.

Turning to CGTCCAAGGTCAGAGAGGTAAGTGAATGCCGAGT, the PBM binding z-score came to 2.39.

As to CCGACTGTGGCAAAGGTTACCATACTCAGTACGA, the PBM binding z-score amounted to 1.73.

Regarding CAGCCGAGGTCAGGGCCAGTATAGGAGGAACGTT, the PBM binding z-score worked out at 3.28.

Turning to CCAACTAGGTCAAGGTCAAAGTCGGTTTGTGCCA, the PBM binding z-score was 4.73.

As for CCTAGCAGGCCCATCTGGGTCACTCAAGGCTTGA, the PBM binding z-score turned out to be 0.484.

Regarding CATCAAAGTTCAACTAAGGTAACGTAAAGCACGC, the PBM binding z-score was determined as 4.54.

Sequence ACTAGCTGGTCAGCTGAGGTCACACACAATTCGG registered a PBM binding z-score of 3.21.

TCTTGTAGATCAACAGGAGGTTGAGAAAGATCGA: the PBM binding z-score was -0.211.

Take CTACCAAGGTGAACAAGGTCGTGGATTACTATTC: the PBM binding z-score came out at 1.73.

Regarding ACTCGGAGGACAAAGGTCAGAGCTACGCCAGTGA, the PBM binding z-score came to 3.4.

As for TCTTGTAGATCAATAGAGTTTAAGAAAGTGCGCT, the PBM binding z-score amounted to 0.0999.

TAGCCCAGGTCATGCGGGCCAGTATAGTGTCGGC yielded a PBM binding z-score of 1.9.

The sequence AGAACAAGGGCAATGAGTTGATAGCACGGGTGGC had a PBM binding z-score of 0.0189.

CCTACTGGGCCACGAAAGGTCATTGAATCAGTGA registered a PBM binding z-score of 4.26.

In turn, GCTTGTTGATCAAGGTTAAGAAAGACTAAGCTAA came in with a PBM binding z-score of 0.239.

Turning to CCTACTGGGCCAAGGACATTGATCAGTCAAAGCA, the PBM binding z-score was -0.778.

With AGAATGAGGTTATACCTAGATCAGGGAAGAAAGT, the PBM binding z-score was 1.31.

For another experiment, the system named is LXRb homodimer (NR concentration 270 nM). Described as above. The essentials:
as §1
TCTAGCAGGCCAGAGGGTCACACAAGAGGTACGG registered a PBM binding z-score of -1.34.

Sequence AGTCAAAGTTCACTTGGTAACGTAAGATTCAGCT displayed a PBM binding z-score of 1.63.

As to CCGACTGGGGCAGAAAGGTTACCATGCCATCCGG, the PBM binding z-score was -1.31.

Sequence GCTCGGAGGACACGGTCAGAGCTTTGTCCGTAGA yielded a PBM binding z-score of -1.3.

As to CCTATTAGTTGACCATAAGGTCAACCGAAGCTCG, the PBM binding z-score worked out at 1.73.

AGTCAAAGCTCATCTAGGTAACGTAAGATATGCT: the PBM binding z-score was -0.689.

The sequence TCTAGTTGGTCACGAAGGTCACACACGACGGGTA had a PBM binding z-score of 0.769.

As to TCAGATAGGTAATACAGGTGAAAGTCGGCATCTA, the PBM binding z-score is 0.0501.

CAGCCTAGGTCGGGGCCAGTATAGGAGGAACGTT gave a PBM binding z-score of -1.25.

Consider CGAACTAGATCAAGGACAGTGAATCTCCGCACGC, for which the PBM binding z-score was -0.00382.

Regarding CGTCCAAGGTCAAGGTCAGCGAAAGAGACTCGAA, the PBM binding z-score was 0.78.

On to CAGCCTAGGTCAAGGCCAGTATAGGAGGAACGTT, for which the PBM binding z-score is -0.501.

For ATACCAAGGTGATCGTGAGGTGGTTGATACTAAC, the PBM binding z-score turned out to be 0.00305.

CAAACTAGGTCGCAGAGGTCAAAGTCCGTGCGTA gave a PBM binding z-score of 1.26.

In turn, ATCTCTAAGTAAGACTCAGTTCAGTGAAGAACGC registered a PBM binding z-score of 0.924.

Take CGTCAAAGTTCAACTAAGGTAACGGAAAGCACGC: the PBM binding z-score stood at 2.03.

In turn, TCTTGTAGATTAAAGGTTAAGAAAGCCGAAGCCT gave a PBM binding z-score of 0.134.

The sequence TCGTATAGGTAAAGGTGAAAGTCGAACGATATGA displayed a PBM binding z-score of -0.167.

Take CCTGCTAGGTCAATGGTCAACTAAAGCAGCTCGC: the PBM binding z-score was -0.0517.

As for TCTCGGACGACACGAAGGTCAGAGCTTTCCAGAG, the PBM binding z-score was -0.374.

AAAGACAGGTGATGAAGGTAACTCAGGCTATCAT registered a PBM binding z-score of -0.0721.

On to TCTTGTAGTTCAGCAGGTTAAGAAAGCTGGCCAA, for which the PBM binding z-score was found to be 0.146.

TAGAGTAGGTTAGTCGGGGCATTCAGCCAACATA: the PBM binding z-score was 1.54.

For the sequence CGTCCAAGGTCAGAGAGGTAAGTGAATGCCGAGT, the PBM binding z-score was -0.0952.

In turn, CCGACTGTGGCAAAGGTTACCATACTCAGTACGA showed a PBM binding z-score of -0.558.

With CAGCCGAGGTCAGGGCCAGTATAGGAGGAACGTT, the PBM binding z-score was -0.519.

CCAACTAGGTCAAGGTCAAAGTCGGTTTGTGCCA registered a PBM binding z-score of 1.43.

As to CCTAGCAGGCCCATCTGGGTCACTCAAGGCTTGA, the PBM binding z-score is -1.16.

In the case of CATCAAAGTTCAACTAAGGTAACGTAAAGCACGC, the PBM binding z-score was found to be 3.07.

In turn, ACTAGCTGGTCAGCTGAGGTCACACACAATTCGG gave a PBM binding z-score of -0.0797.

TCTTGTAGATCAACAGGAGGTTGAGAAAGATCGA yielded a PBM binding z-score of -0.144.

Sequence CTACCAAGGTGAACAAGGTCGTGGATTACTATTC had a PBM binding z-score of -0.448.

Turning to ACTCGGAGGACAAAGGTCAGAGCTACGCCAGTGA, the PBM binding z-score was determined as 0.202.

The sequence TCTTGTAGATCAATAGAGTTTAAGAAAGTGCGCT registered a PBM binding z-score of -0.184.

Take TAGCCCAGGTCATGCGGGCCAGTATAGTGTCGGC: the PBM binding z-score was -0.0451.

AGAACAAGGGCAATGAGTTGATAGCACGGGTGGC had a PBM binding z-score of 0.008.

Sequence CCTACTGGGCCACGAAAGGTCATTGAATCAGTGA registered a PBM binding z-score of 0.492.

Consider GCTTGTTGATCAAGGTTAAGAAAGACTAAGCTAA, for which the PBM binding z-score was -0.437.

CCTACTGGGCCAAGGACATTGATCAGTCAAAGCA showed a PBM binding z-score of -0.99.

In turn, AGAATGAGGTTATACCTAGATCAGGGAAGAAAGT had a PBM binding z-score of -0.249.
